Experimental findings from paper PMC7826789 (International Journal of Molecular Sciences, 2021) are described below.

Test systems include TXK; TYRO3; ULK1; ULK2; ULK3; VRK2; WEE1; WEE2; WNK1; WNK2; WNK3; WNK4.
Conditions in all cases: Compound Concentration (nM):1000
The test system of assay [1] is TYK2(JH1domain-catalytic).
In assay [2] the test system is TYK2(JH2domain-pseudokinase).
A further assay concerns T1, VEGFR2.
T1 construct: gene KDR

The next assay deals with T2, VPS34.
T2 construct: gene PIK3C3

The test system of a further assay is T3, YANK1.
T3 construct: gene STK32A

For another assay, the system named is T4, YANK2.
T4 construct: gene STK32B

The next assay has as its system T5, YANK3.
T5 construct: gene STK32C

A further assay relates to T6, YES.
T6 construct: gene YES1
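Also: KINOMEscan scanMAX binding as percent activity remaining versus control; lower means stronger binding.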

With `Cl.c1ccc(Cc2nc3ccc(Nc4ncnc5ccccc45)cc3[nH]2)cc1` [GR269666A], the “Percent Control” value with TXK amounted to 100%; in [1], 100%; in assay [2] it was 100%; in the assay with TYRO3, 90%; in the assay on ULK1 it was 67%; in the assay on ULK2, 100%. The “Percent Control” value with ULK3 was 93%; with VEGFR2 it was 72%; with VPS34 it was 100%; in the assay on VRK2, 100%; in the assay on WEE1, 100%; in the assay on WEE2 it was 100%. For the same molecule, the “Percent Control” value in the assay on WNK1, in the assay with WNK2, in the assay with WNK3, in the assay with WNK4, in the assay on YANK1 and in the assay with YANK2 was 100% throughout. In addition, the “Percent Control” value in the assay with YANK3 and in the assay with YES was 100% each time.

In the case of `C[C@@H](Oc1cc(-n2cnc3ccc(OC4CCN(C)CC4)cc32)sc1C(N)=O)c1ccccc1Cl` [GSK579289A], the “Percent Control” value stood at 60% in the assay on TXK; 100% in assay [1]; 93% in [2]; 92% in the assay with TYRO3; 71% with ULK1; 44% in the assay with ULK2. Further, the “Percent Control” value with ULK3 was 100%; in the assay with VEGFR2, 64%; with VPS34, 29%; in the assay with VRK2 it was 95%; with WEE1, 40%; in the assay on WEE2, 87%. The “Percent Control” value was 32% in the assay with WNK1; 7.1% in the assay with WNK2; 26% in the assay on WNK3; 2.7% in the assay on WNK4; 77% in the assay with YANK1; 100% in the assay on YANK2. In addition, the “Percent Control” value in the assay with YANK3 is on record as 100%; in the assay on YES, 87%.

In the case of `NS(=O)(=O)c1ccc(N/N=C2\C(=O)Nc3ccc(C(=O)NCCc4c[nH]cn4)cc32)cc1` [GW300660X], the “Percent Control” value in the assay with TXK came to 100%; in assay [1], 81%; in assay [2], 84%; with TYRO3, 100%; in the assay on ULK1, 38%; in the assay on ULK2 it was 37%. The “Percent Control” value with ULK3 was 65%; with VEGFR2, 79%; in the assay with VPS34, 86%; in the assay on VRK2, 100%; in the assay with WEE1, 100%; with WEE2 it was 100%. The “Percent Control” value in the assay with WNK1 worked out at 100%; with WNK2, 100%; with WNK3, 95%; in the assay with WNK4, 100%; in the assay with YANK1 it was 100%; in the assay on YANK2, 100%. Also, the “Percent Control” value in the assay on YANK3 and with YES was 100% in each case.

On to `COc1cccc(-n2ncc3c(N/N=C/c4ccncc4)ncnc32)c1` [GW784752X], for which the “Percent Control” value is on record as 90% in the assay on TXK; 88% in [1]; 11% in assay [2]; 74% with TYRO3; 67% in the assay with ULK1; 69% in the assay with ULK2. Further, the “Percent Control” value was 100% in the assay with ULK3; 75% in the assay with VEGFR2; 100% in the assay with VPS34; 85% in the assay on VRK2; 100% in the assay on WEE1; 89% with WEE2. Also, the “Percent Control” value came to 98% in the assay on WNK1; 100% in the assay with WNK2; 100% in the assay on WNK3; 100% in the assay with WNK4; 100% in the assay on YANK1; 88% in the assay with YANK2. Further, the “Percent Control” value in the assay with YANK3 is recorded as 100%; in the assay on YES, 87%.

Consider `Nc1ncnc2occ(-c3ccc(NC(=O)Nc4cc(C(F)(F)F)ccc4F)cc3)c12` [GW770249X], for which the “Percent Control” value was determined as 100% in the assay on TXK; 100% in assay [1]; 100% in assay [2]; 100% in the assay on TYRO3; 100% in the assay with ULK1; 93% in the assay on ULK2. Moreover, the “Percent Control” value in the assay with ULK3 is 100%; with VEGFR2 it was 0.9%; with VPS34, 100%; in the assay with VRK2, 100%; with WEE1 it was 100%; in the assay on WEE2, 100%. The “Percent Control” value is reported as 96% in the assay on WNK1; 100% in the assay on WNK2; 100% in the assay on WNK3; 100% with WNK4; 99% with YANK1; 100% in the assay with YANK2. For the same molecule, the “Percent Control” value with YANK3 came to 100%; in the assay on YES it was 98%.

`CCS(=O)(=O)c1ccc(OC)c(Nc2ncc(-c3cccc(F)c3)o2)c1` [GW621970X]: the “Percent Control” value in the assay on TXK is 42%; in [1], 100%; in [2], 100%; in the assay with TYRO3, 73%; in the assay on ULK1, 88%; with ULK2, 95%. Further, the “Percent Control” value in the assay with ULK3 was 100%; in the assay with VEGFR2 it was 2.4%; in the assay with VPS34 it was 100%; with VRK2, 93%; in the assay on WEE1, 100%; in the assay with WEE2, 100%. The “Percent Control” value was 90% with WNK1; 100% with WNK2; 97% in the assay with WNK3; 100% with WNK4; 100% in the assay on YANK1; 100% in the assay on YANK2. Besides, the “Percent Control” value in the assay with YANK3 is recorded as 100%; in the assay on YES, 43%.

Regarding `CC(C)COC(=O)c1ccc2c(c1)/C(=C/Nc1ccc(S(N)(=O)=O)cc1)C(=O)N2` [GW416981X], the “Percent Control” value in the assay with TXK was determined as 100%; in assay [1] it was 42%; in assay [2] it was 100%; with TYRO3, 100%; in the assay with ULK1, 0.1%; in the assay on ULK2 it was 0.3%. The “Percent Control” value in the assay on ULK3 was 13%; with VEGFR2, 63%; in the assay on VPS34, 100%; in the assay with VRK2 it was 100%; with WEE1 it was 100%; in the assay with WEE2, 100%. The “Percent Control” value in the assay with WNK1, in the assay on WNK2, in the assay with WNK3, with WNK4, in the assay with YANK1 and in the assay with YANK2 was 100% each time. Besides, the “Percent Control” value in the assay with YANK3 and in the assay on YES was 100% throughout.

Turning to `Cl.O=C(Nc1ccc(Oc2ccc3[nH]c(NC(=O)c4ccco4)nc3c2)cc1)Nc1cc(C(F)(F)F)ccc1F` [GW683134A], the “Percent Control” value with TXK is on record as 80%; in assay [1] it was 100%; in assay [2], 100%; in the assay on TYRO3, 71%; in the assay with ULK1, 100%; in the assay with ULK2, 89%. The “Percent Control” value with ULK3 was 62%; in the assay with VEGFR2, 20%; with VPS34, 100%; in the assay on VRK2 it was 100%; with WEE1 it was 100%; in the assay on WEE2, 100%. For the same molecule, the “Percent Control” value in the assay with WNK1 worked out at 90%; in the assay on WNK2, 100%; in the assay on WNK3, 100%; in the assay on WNK4, 100%; in the assay with YANK1, 82%; in the assay with YANK2 it was 100%. Moreover, the “Percent Control” value in the assay with YANK3 was 100%; in the assay on YES it was 61%.

On to `COc1ccc2cc(-c3c(-c4ccncc4)nc(-c4ccc(S(C)(=O)=O)cc4C)n3C)ccc2c1` [SB-633825], for which the “Percent Control” value in the assay on TXK is on record as 90%; in assay [1] it was 73%; in assay [2], 100%; in the assay with TYRO3 it was 72%; with ULK1 it was 72%; with ULK2 it was 88%. Also, the “Percent Control” value was 73% in the assay on ULK3; 49% in the assay on VEGFR2; 86% in the assay with VPS34; 58% with VRK2; 86% in the assay with WEE1; 53% in the assay with WEE2. Besides, the “Percent Control” value is reported as 97% in the assay on WNK1; 78% with WNK2; 92% in the assay with WNK3; 72% in the assay with WNK4; 41% in the assay with YANK1; 26% in the assay on YANK2. Besides, the entries for the “Percent Control” value in the assay with YANK3 and in the assay on YES were 70% and 46%, respectively.

As to `COc1cc(C=NNc2ncnc3c2cnn3-c2ccccc2)ccc1O` [GW513184X], the “Percent Control” value worked out at 100% in the assay on TXK; 47% in assay [1]; 8% in assay [2]; 100% with TYRO3; 100% with ULK1; 100% with ULK2. The “Percent Control” value in the assay on ULK3 was 67%; in the assay on VEGFR2, 95%; with VPS34 it was 100%; in the assay on VRK2, 100%; with WEE1 it was 96%; in the assay with WEE2, 100%. Moreover, the “Percent Control” value is given as 97% in the assay with WNK1; 100% with WNK2; 100% in the assay on WNK3; 100% with WNK4; 89% with YANK1; 100% in the assay on YANK2. Besides, the “Percent Control” value is 100% with YANK3 and 74% in the assay on YES.
